Activity calls are given as the source filed them. How the source made its calls: active means hit-call score of the fitted dose curve at least 0.9, where 1 is the maximum; inactive means score below 0.9.
Tests used:
[1] = molecular target: Paired box protein Pax-6 (Homo sapiens) (UniProt P26367); test: ATG_Pax6_CIS: Attagene CIS-FACTORIAL HepG2 Assay for human Paired Box 6 (PAX6) (AID 2282956); details: HepG2 CIS-FACTORIAL PAX6 reporter transcription, RNA readout; actives raise or lower the signal
Outline: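 Transient MRTU transfection of HepG2 → compound exposure 24 h → TriZol RNA, oligo(dT) RT → PCR, 6-FAM primer extension, HpaI cut → capillary electrophoresis; activity fitted both directions against DMSO.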

[2] = ATG_PXRE_CIS: Attagene CIS-FACTORIAL HepG2 Assay for human Pregnane X Receptor Element (PXRE) (AID 2282957); details: HepG2 Attagene CIS-FACTORIAL PXRE reporter, mRNA; actives raise or lower the signal
Outline: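 Transfect HepG2 with MRTUs (cis promoter elements); dose chemical, incubate 24 h; isolate RNA, RT with oligo(dT), PCR, 6-FAM label, HpaI cut, CE. Gain/loss fit vs DMSO.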

[3] = ATG_PPRE_CIS: Attagene CIS-FACTORIAL HepG2 Assay for human Peroxisome Proliferator-activated Response Element (PPRE) (AID 2282958); details: HepG2 PPRE cis-element reporter, Attagene transcription factor profiling; actives raise or lower the signal
Outline: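 Cells are first transfected transiently with the multiplexed reporter library, then dosed for 24 h. Total RNA is reverse-transcribed, amplified, fluorescently end-labeled and HpaI-cut before capillary electrophoresis; activity is fitted bidirectionally against DMSO controls.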

[4] = ATG_RORE_CIS: Attagene CIS-FACTORIAL HepG2 Assay for human RAR-related Orphan Receptor Element (RORE) (AID 2282959); details: HepG2 Attagene cis-factorial RORE reporter, mRNA; actives raise or lower the signal
Outline: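 Cells were HepG2 carrying transfected cis-regulated reporter constructs, dosed for 24 hours. Total RNA was reverse-transcribed and reporter cDNA amplified, fluorescently labeled and sized by capillary electrophoresis. Activity was fitted bidirectionally relative to DMSO.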

[5] = ATG_Sox_CIS: Attagene CIS-FACTORIAL HepG2 Assay for human SRY-box transcription factor (SOX) (AID 2282960); details: HepG2 Attagene cis-factorial SOX reporter, mRNA; actives raise or lower the signal
Outline: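 Transient MRTU transfection of HepG2; 24 h compound incubation; TriZol RNA, oligo(dT) RT, PCR, 6-FAM primer extension, HpaI cut, CE. Bidirectional fit, DMSO = baseline.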

[6] = molecular target: Transcription factor Sp1 (Homo sapiens) (UniProt P08047); test: ATG_Sp1_CIS: Attagene CIS-FACTORIAL HepG2 Assay for human Specificity Protein 1 (Sp1) (AID 2282961); details: HepG2 Sp1 cis-reporter transcription, actives raise or lower the signal
Outline: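 Endogenous Sp1 activity was gauged in human liver HepG2 cells bearing transfected reporter units under a cis-regulating promoter. After 24 h dosing, reporter mRNA was quantified by RT-PCR with capillary electrophoresis, and activity fitted bidirectionally versus DMSO.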

[7] = molecular target: Signal transducer and activator of transcription 3 (Homo sapiens) (UniProt P40763); test: ATG_STAT3_CIS: Attagene CIS-FACTORIAL HepG2 Assay for human Signal Transducer and Activator of Transcription 3 (STAT3) (AID 2282963); details: HepG2, Attagene cis-factorial STAT3 reporter transcription; actives raise or lower the signal
Outline: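 HepG2 cells transiently transfected with cis-element-driven multiple reporter transcription units; after 24 h chemical exposure, reporter mRNA measured by RT-PCR, 6-FAM primer-extension labelling, HpaI digestion and capillary electrophoresis. Bidirectional fitting versus DMSO baseline.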

[8] = ATG_TA_CIS: Attagene CIS-FACTORIAL HepG2 Assay for human TA Basal Promoter (AID 2282964); details: HepG2 Attagene CIS-factorial TA basal promoter reporter; actives raise or lower the signal
Outline: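 Background-control readout: TA basal promoter reporter mRNA, fitted in both directions relative to DMSO. Measured by RT-PCR and capillary electrophoresis 24 hours after treating HepG2 human liver cells transiently carrying multiplexed cis-regulated reporter constructs.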

[9] = ATG_SREBP_CIS: Attagene CIS-FACTORIAL HepG2 Assay for human Sterol Regulatory Element Binding (SREBP) (AID 2282962); details: HepG2 Attagene cis-factorial SREBP reporter, mRNA; actives raise or lower the signal
Outline: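 Transfected HepG2 (cis-regulated reporter library, endogenous TFs) → compound 24 h → total RNA → oligo(dT) RT → reporter-specific PCR → FAM primer extension, HpaI cut → CE fluorescence. Fit bidirectional vs DMSO.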

Measured: AC50

Sequence of Paired box protein Pax-6 (Homo sapiens) (P26367 whole entry, looked up): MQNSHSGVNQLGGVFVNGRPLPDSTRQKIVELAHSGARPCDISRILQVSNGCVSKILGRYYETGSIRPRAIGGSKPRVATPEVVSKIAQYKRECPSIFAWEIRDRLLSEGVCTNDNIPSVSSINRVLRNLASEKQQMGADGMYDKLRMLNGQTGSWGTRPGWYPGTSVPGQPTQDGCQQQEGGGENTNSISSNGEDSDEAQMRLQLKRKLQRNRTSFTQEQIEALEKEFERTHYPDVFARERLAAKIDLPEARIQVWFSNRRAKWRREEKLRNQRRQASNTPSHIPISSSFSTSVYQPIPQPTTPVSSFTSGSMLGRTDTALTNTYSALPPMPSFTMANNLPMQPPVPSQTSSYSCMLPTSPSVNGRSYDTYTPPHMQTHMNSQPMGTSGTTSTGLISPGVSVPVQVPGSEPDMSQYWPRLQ
Sequence of Signal transducer and activator of transcription 3 (Homo sapiens) (P40763 whole entry, looked up): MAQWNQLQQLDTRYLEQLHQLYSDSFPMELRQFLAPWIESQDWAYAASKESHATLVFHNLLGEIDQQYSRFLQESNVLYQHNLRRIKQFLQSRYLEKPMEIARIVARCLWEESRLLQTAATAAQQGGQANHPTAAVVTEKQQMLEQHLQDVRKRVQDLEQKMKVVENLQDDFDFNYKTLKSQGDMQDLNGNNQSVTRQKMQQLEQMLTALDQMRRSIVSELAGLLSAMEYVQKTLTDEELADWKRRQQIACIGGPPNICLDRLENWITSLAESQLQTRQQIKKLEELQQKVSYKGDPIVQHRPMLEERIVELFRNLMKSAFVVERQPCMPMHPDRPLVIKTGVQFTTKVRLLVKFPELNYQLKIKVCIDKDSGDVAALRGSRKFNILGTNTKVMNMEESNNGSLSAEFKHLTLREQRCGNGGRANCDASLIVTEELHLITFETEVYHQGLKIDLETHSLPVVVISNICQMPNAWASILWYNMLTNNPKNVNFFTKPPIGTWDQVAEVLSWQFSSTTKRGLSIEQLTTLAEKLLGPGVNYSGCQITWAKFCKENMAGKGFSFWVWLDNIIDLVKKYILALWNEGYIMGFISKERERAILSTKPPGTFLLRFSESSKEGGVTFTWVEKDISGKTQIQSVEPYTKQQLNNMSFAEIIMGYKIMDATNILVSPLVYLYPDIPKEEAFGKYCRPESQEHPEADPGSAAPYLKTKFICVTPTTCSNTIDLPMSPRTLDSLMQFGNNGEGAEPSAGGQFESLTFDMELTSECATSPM
Sequence of Transcription factor Sp1 (Homo sapiens) (P08047 whole entry, looked up): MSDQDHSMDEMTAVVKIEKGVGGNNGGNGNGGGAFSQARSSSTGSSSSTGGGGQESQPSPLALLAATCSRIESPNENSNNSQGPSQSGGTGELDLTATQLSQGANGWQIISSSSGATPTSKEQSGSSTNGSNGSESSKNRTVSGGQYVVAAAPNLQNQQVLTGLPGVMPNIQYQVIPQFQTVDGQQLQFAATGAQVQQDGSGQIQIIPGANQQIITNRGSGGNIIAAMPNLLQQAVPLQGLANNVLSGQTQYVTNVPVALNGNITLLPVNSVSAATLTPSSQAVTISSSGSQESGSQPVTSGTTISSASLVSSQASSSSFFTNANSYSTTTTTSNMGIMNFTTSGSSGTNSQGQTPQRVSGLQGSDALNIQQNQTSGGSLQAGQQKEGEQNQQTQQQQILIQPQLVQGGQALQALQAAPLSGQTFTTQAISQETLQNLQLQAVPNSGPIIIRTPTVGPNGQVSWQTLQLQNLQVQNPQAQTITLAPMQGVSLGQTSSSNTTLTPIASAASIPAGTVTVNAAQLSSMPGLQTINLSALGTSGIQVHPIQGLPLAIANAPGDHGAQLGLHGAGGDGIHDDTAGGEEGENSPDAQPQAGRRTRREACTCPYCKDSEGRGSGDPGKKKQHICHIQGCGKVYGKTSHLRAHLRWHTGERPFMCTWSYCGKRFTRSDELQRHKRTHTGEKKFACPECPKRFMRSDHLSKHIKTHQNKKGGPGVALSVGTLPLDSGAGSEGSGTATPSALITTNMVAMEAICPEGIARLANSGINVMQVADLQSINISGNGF

CC(Cl)COP(=O)(OCC(C)Cl)OCC(C)Cl (stereo not given)
active: [2] 4.13 µM
not listed: [9]
inactive: all other assays above

C=CCOC(=O)c1ccc(C(=O)OCC=C)c(C(=O)OCC=C)c1
active: [2] 21 µM | [3] 14.8 µM | [4] 32.5 µM
not listed: [7]
inactive: all other assays above

CCCCCCCCCCCCCc1ccccc1
not listed: [7]
inactive: all other assays above

COC(=O)C=Cc1ccccc1
not listed: [7]
inactive: all other assays above

O=C1CCCCCCCCCCC1
active: [2] 8.96 µM
inactive: all other assays above

Cc1ccccc1CCO
active: [2] 26.6 µM
not listed: [9]
inactive: all other assays above

c1ccc2cnccc2c1
active: [2] 27.6 µM
inactive: all other assays above

CC(=O)C(C)C
inactive: all assays above

CC1CCC(C(C)(C)S)C(=O)C1 (stereo not given)
active: [2] 2.13 µM
inactive: all other assays above

CC(C)=NNC(N)=S
inactive: all assays above

CC/C=C\C/C=C\C/C=C\CCCCCCCC(=O)OC
active: [2] 7.37 µM | [4] 164 µM | [6] 128 µM
not listed: [7]
inactive: all other assays above

Oc1c(Cl)cc(Cl)c(Cl)c1Cl
active: [1] 82.6 µM | [2] 26.5 µM | [3] 21.9 µM | [4] 43.4 µM | [8] 61.5 µM
inactive: [5] | [6] | [9] | [7]

CC1=CCC2CC1C2(C)C (stereo not given)
active: [2] 37.2 µM
inactive: all other assays above

C=CC(C)(O)CC/C=C(\C)CC (stereo not given)
active: [2] 4.25 µM
not listed: [7]
inactive: all other assays above

COc1nccnc1CC(C)C
not listed: [7]
inactive: all other assays above

CCCCCC[C@@H](O)C/C=C\CCCCCCCC(=O)OCC(O)CO (stereo not given in full)
active: [1] 134 µM | [3] 11 µM | [6] 190 µM | [9] 122 µM | [8] 150 µM
inactive: [2] | [4] | [5] | [7]

CCC1COC(=O)O1 (stereo not given)
active: [2] 16.6 µM
not listed: [5]
inactive: all other assays above

CC(C)c1cc(C(C)C)cc(C(C)C)c1
inactive: [3] | [4] | [7] | [8]
active: [1] 159 µM | [2] 52.1 µM | [5] 159 µM | [6] 145 µM | [9] 100 µM

CC(C)C(=O)OCCc1ccccc1
inactive: all assays above

C=CCCCCCCCCC=O
active: [2] 100 µM | [3] 64.2 µM
inactive: all other assays above

CC(=O)OCC=C(C)C
active: [2] 52.1 µM
inactive: all other assays above

CCOC(=O)C1=NOC(c2ccccc2)(c2ccccc2)C1
active: [2] 18.3 µM
inactive: all other assays above

CCCCCCCCCCCCc1ccc(O)cc1
active: [2] 1.53 µM
not listed: [7]
inactive: all other assays above

CC1(C)C(=O)N(CO)C(=O)N1CO
active: [2] 27.8 µM
inactive: all other assays above

Nc1nc(N)nc(-c2ccccc2)n1
not listed: [7]
inactive: all other assays above

CC(=O)OC1CCCCC1
not listed: [9]
inactive: all other assays above

CCC(C)C(=O)OC (stereo not given)
not listed: [9]
inactive: all other assays above
